Laboratory results taken from paper PMC12864922, “TDP-43 directly inhibits mRNA accumulation in neurites through modulation of mRNA stability”.
Over roughly 9,900 sequences, “r (bound/input frequency ratio)” has its median near 0.7; the highest 2% begin near 6.5. This is one part of a sample in which the highest values are shown more often than they occur.

B1: ENSMUSG00000043670.201|Diras1 (ssRNA)
RNA: GGGAGUUCUACAGUCCGACGAUCGCUUCGAUAUCCGCAUGCUAUGAGUGGCUCCUGGGCCUGUGUCCCACCCAGAUGAGGGUGACUUAGAAUUCUGUGUUUAUGUGCCUGUGUGUGUGGAUGGGUGUGUGUCUGUCUUGGGAUGGGGUGUUCUUGCACCACUUUGUGUUCUUAGUGAGACCACAGUGUAAGUGGCCGUGUGUGUGUGUGGGGGGGGGCACCUAGACAUUGUGGUGUGUCUGUAUGGCUCUGUGUUUUCAGGGGUGGGUGACACAGGCCUGUCUGAUGAGCACCAGGUCUGUUCCUCUUGCGGUCGCACUAGUGUGGAAUUCUCGGGUGUCAAGG
B2: ENSMUSG00000043670.195|Diras1 (ssRNA)
RNA: GGGAGUUCUACAGUCCGACGAUCGCUUCGAUAUCCGCAUGCUAAGCCCCUGUGGUAUCUGCGAGACUGUCCAGGAGACUUGAGUGGCUCCUGGGCCUGUGUCCCACCCAGAUGAGGGUGACUUAGAAUUCUGUGUUUAUGUGCCUGUGUGUGUGGAUGGGUGUGUGUCUGUCUUGGGAUGGGGUGUUCUUGCACCACUUUGUGUUCUUAGUGAGACCACAGUGUAAGUGGCCGUGUGUGUGUGUGGGGGGGGGCACCUAGACAUUGUGGUGUGUCUGUAUGGCUCUGUGUUUUCAGGGGUGGGCUCUUGCGGUCGCACUAGUGUGGAAUUCUCGGGUGUCAAGG
B3: ENSMUSG00000043670.204|Diras1|34:38;48:57;63:70;103:107;136:148;172:177;180:184;189:193 (ssRNA)
RNA: GGGAGUUCUACAGUCCGACGAUCGCUUCGAUAUCCGCAUGCUAGUGUCCCACCCAGAUGAGGGUGACUUAGAAUUCACACAUUAUGUGCCACACACACACGAUGGCACACACACUGUCUUGGGAUGGGGUGUUCUUGCACCACUUACACAUCUUAGUGAGACCACAGUGUAAGUGGCCCACACACACACACGGGGGGGGCACCUAGACAUUGUGCACACACUCAUACGCUCACACAUUUCAGGGGUGGGUGACACAGGCCUGUCUGAUGAGCACCAGGUCUGUUCCAGGCUGUGGCAAGCUGGCUCUUGCGGUCGCACUAGUGUGGAAUUCUCGGGUGUCAAGG
B4: ENSMUSG00000043670.213|Diras1 (ssRNA)
RNA: GGGAGUUCUACAGUCCGACGAUCGCUUCGAUAUCCGCAUGCUAGUGGAUGGGUGUGUGUCUGUCUUGGGAUGGGGUGUUCUUGCACCACUUUGUGUUCUUAGUGAGACCACAGUGUAAGUGGCCGUGUGUGUGUGUGGGGGGGGGCACCUAGACAUUGUGGUGUGUCUGUAUGGCUCUGUGUUUUCAGGGGUGGGUGACACAGGCCUGUCUGAUGAGCACCAGGUCUGUUCCAGGCUGUGGCAAGCUGGCUCCUGGCUCAGAAGUGACAAAGCUGCAGUACAGAGGCCUCAGUGUGAGGUCAUCUCUUGCGGUCGCACUAGUGUGGAAUUCUCGGGUGUCAAGG
B5: ENSMUSG00000043670.216|Diras1 (ssRNA)
RNA: GGGAGUUCUACAGUCCGACGAUCGCUUCGAUAUCCGCAUGCUAGUCUUGGGAUGGGGUGUUCUUGCACCACUUUGUGUUCUUAGUGAGACCACAGUGUAAGUGGCCGUGUGUGUGUGUGGGGGGGGGCACCUAGACAUUGUGGUGUGUCUGUAUGGCUCUGUGUUUUCAGGGGUGGGUGACACAGGCCUGUCUGAUGAGCACCAGGUCUGUUCCAGGCUGUGGCAAGCUGGCUCCUGGCUCAGAAGUGACAAAGCUGCAGUACAGAGGCCUCAGUGUGAGGUCAUCACCUCACAGUGGCUACACUCUUGCGGUCGCACUAGUGUGGAAUUCUCGGGUGUCAAGG
B6: ENSMUSG00000043670.200|Diras1 (ssRNA)
RNA: GGGAGUUCUACAGUCCGACGAUCGCUUCGAUAUCCGCAUGCUAGAGACUUGAGUGGCUCCUGGGCCUGUGUCCCACCCAGAUGAGGGUGACUUAGAAUUCUGUGUUUAUGUGCCUGUGUGUGUGGAUGGGUGUGUGUCUGUCUUGGGAUGGGGUGUUCUUGCACCACUUUGUGUUCUUAGUGAGACCACAGUGUAAGUGGCCGUGUGUGUGUGUGGGGGGGGGCACCUAGACAUUGUGGUGUGUCUGUAUGGCUCUGUGUUUUCAGGGGUGGGUGACACAGGCCUGUCUGAUGAGCACCAGGUCUCUUGCGGUCGCACUAGUGUGGAAUUCUCGGGUGUCAAGG
B7: ENSMUSG00000043670.199|Diras1 (ssRNA)
RNA: GGGAGUUCUACAGUCCGACGAUCGCUUCGAUAUCCGCAUGCUAGUCCAGGAGACUUGAGUGGCUCCUGGGCCUGUGUCCCACCCAGAUGAGGGUGACUUAGAAUUCUGUGUUUAUGUGCCUGUGUGUGUGGAUGGGUGUGUGUCUGUCUUGGGAUGGGGUGUUCUUGCACCACUUUGUGUUCUUAGUGAGACCACAGUGUAAGUGGCCGUGUGUGUGUGUGGGGGGGGGCACCUAGACAUUGUGGUGUGUCUGUAUGGCUCUGUGUUUUCAGGGGUGGGUGACACAGGCCUGUCUGAUGAGCACUCUUGCGGUCGCACUAGUGUGGAAUUCUCGGGUGUCAAGG
B8: ENSMUSG00000043670.206|Diras1 (ssRNA)
RNA: GGGAGUUCUACAGUCCGACGAUCGCUUCGAUAUCCGCAUGCUAGAUGAGGGUGACUUAGAAUUCUGUGUUUAUGUGCCUGUGUGUGUGGAUGGGUGUGUGUCUGUCUUGGGAUGGGGUGUUCUUGCACCACUUUGUGUUCUUAGUGAGACCACAGUGUAAGUGGCCGUGUGUGUGUGUGGGGGGGGGCACCUAGACAUUGUGGUGUGUCUGUAUGGCUCUGUGUUUUCAGGGGUGGGUGACACAGGCCUGUCUGAUGAGCACCAGGUCUGUUCCAGGCUGUGGCAAGCUGGCUCCUGGCUCAGCUCUUGCGGUCGCACUAGUGUGGAAUUCUCGGGUGUCAAGG
B9: ENSMUSG00000043670.196|Diras1 (ssRNA)
RNA: GGGAGUUCUACAGUCCGACGAUCGCUUCGAUAUCCGCAUGCUAUGUGGUAUCUGCGAGACUGUCCAGGAGACUUGAGUGGCUCCUGGGCCUGUGUCCCACCCAGAUGAGGGUGACUUAGAAUUCUGUGUUUAUGUGCCUGUGUGUGUGGAUGGGUGUGUGUCUGUCUUGGGAUGGGGUGUUCUUGCACCACUUUGUGUUCUUAGUGAGACCACAGUGUAAGUGGCCGUGUGUGUGUGUGGGGGGGGGCACCUAGACAUUGUGGUGUGUCUGUAUGGCUCUGUGUUUUCAGGGGUGGGUGACACCUCUUGCGGUCGCACUAGUGUGGAAUUCUCGGGUGUCAAGG

Biological target: TDP-43 (Homo sapiens, UniProt Q13148 1-414)
Sequence (Q13148 whole entry): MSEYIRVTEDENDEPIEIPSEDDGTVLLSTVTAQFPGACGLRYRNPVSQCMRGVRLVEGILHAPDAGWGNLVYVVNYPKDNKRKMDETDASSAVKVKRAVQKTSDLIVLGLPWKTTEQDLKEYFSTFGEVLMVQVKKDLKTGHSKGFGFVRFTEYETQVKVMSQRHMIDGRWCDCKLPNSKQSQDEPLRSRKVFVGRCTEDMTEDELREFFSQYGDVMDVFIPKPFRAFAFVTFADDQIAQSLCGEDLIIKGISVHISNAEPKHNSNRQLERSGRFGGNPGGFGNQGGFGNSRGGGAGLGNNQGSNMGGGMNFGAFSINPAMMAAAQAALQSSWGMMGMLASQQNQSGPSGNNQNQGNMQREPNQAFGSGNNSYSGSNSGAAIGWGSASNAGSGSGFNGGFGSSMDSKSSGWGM
Test: RNA Bind-n-Seq with designed 260-mer pool; 25 mM Tris-HCl, 150 mM KCl, 3 mM MgCl2, BSA (printed 500 mg/mL), 20 units/mL SUPERase IN; pH not stated; 500 nM RNA pool, 1 h, 4 C; TDP-43 5, 50, 500 nM; high values mean tight binding
Conditions: protein: recombinant; tags: SBP (GST cleaved off with PreScission; pGEX-GST-SBP)
Summary of the method: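 An in vitro-transcribed pool of 260-nt 3′ UTR oligos (500 nM) was incubated for 1 h at 4 °C with recombinant SBP-tagged TDP-43 at 5, 50 or 500 nM held on streptavidin beads. The buffer contained 25 mM Tris-HCl, 150 mM KCl, 3 mM MgCl2, BSA and SUPERase IN. Biotin-eluted bound RNA was sequenced, and binding, R, is each oligo's normalized read abundance in the bound sample over that in input.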

Binder | binding signal
B1 | 4.7 R (bound/input frequency ratio)
B2 | 5.71 R (bound/input frequency ratio)
B3 | 1.1 R (bound/input frequency ratio)
B4 | 6.42 R (bound/input frequency ratio)
B5 | 3.28 R (bound/input frequency ratio)
B6 | 11.3 R (bound/input frequency ratio)
B7 | 5.44 R (bound/input frequency ratio)
B8 | 6.69 R (bound/input frequency ratio)
B9 | 6.21 R (bound/input frequency ratio)
